Source: ChEMBL document CHEMBL3988442, “University of Dundee, Small-Polar-MMV Screening Library” (2021)
The campaign covered roughly 48,000 compounds. About 13,000 (27%) showed an effect of 50% or more. This is one part of the list.

The compounds below were run on Wolbachia pipientis (assay: Anti-Wolbachia Cell-Based Screen). Settings: 5 µM.
Format: functional
Parameters: scale not given: in the data most compounds retested in dose-response had high values

Row | SMILES | Percent Effect [%]
1 | COCC(=O)N1CCC2(CC1)COC(COCc1ccccn1)C2.O=C(O)C(F)(F)F (stereo unspecified) | -3.538
2 | Cn1cc(CCC(=O)NS(=O)(=O)N2CCCc3ccccc32)cn1 | -16.6
3 | CC(C)Oc1ncnc2c1CCN(Cc1ccc(F)cc1)CC2.O=C(O)C(F)(F)F | 2.897
4 | Cc1ccc(N2CCCC(NC(=O)Cc3csc(C)n3)C2=O)cc1 (stereo unspecified) | -8.265
5 | COC(=O)CSCc1nc(-c2ccc(Cl)cc2)no1 | -16.66
6 | CCCN(CC)C(=O)c1cc(Cn2c(C)nc3ccccc32)[nH]n1 | 146
7 | CC(C)N1CCCC(CCCc2ccccn2)(C(=O)O)C1 (stereo unspecified) | -10.26
8 | CCc1c(C)nc(C2CCCN2C(=O)c2cc(C)no2)nc1O (stereo unspecified) | 101.8
9 | COc1ccc(Cl)cc1NC(=O)CCNc1ccc(C#N)cn1 | -1.327
10 | CCS(=O)(=O)N1CC[C@@H]2[C@H](CC1)N(Cc1cccnc1)CCS2(=O)=O.O=C(O)C(F)(F)F.O=C(O)C(F)(F)F | 110.8
11 | CNc1ncc(CN2CCCC2c2[nH]ncc2C(=O)N(C)C)cn1 (stereo unspecified) | 118.3
12 | O[C@@H]1C[C@@H](c2nc(Cc3ccccc3)no2)N(Cc2ccc(F)cc2)C1 | 5.892
13 | Cc1cc(C)n(CC(C)CNC(=O)NCc2ccco2)n1 (stereo unspecified) | 7.726
14 | Cn1cc(CN2CCc3c(COCC4CC4)cncc3C2)cn1.O=C(O)C(F)(F)F.O=C(O)C(F)(F)F | 4.622
15 | Cc1nc(C(=O)N2CCC3(CC2)CC(=O)N(CC2CCCO2)C3)cs1 (stereo unspecified) | 9.74
16 | O=C(CCc1nccs1)N1CCC(N2CCNC2=O)CC1 | -13.84
17 | Cc1cc(C(=O)N2CCC3(CC(=O)NC3=O)C2)c(-c2ccccc2)o1 (stereo unspecified) | 0.657
18 | Cc1cc(C2CCCCN2C(=O)CN2C(=O)OC(C)(C)C2=O)no1 (stereo unspecified) | 120.5
19 | COc1cc2c(nn1)CCN(CC(O)COc1ccc(C#N)cc1)C2 (stereo unspecified) | -7.756
20 | Cn1cc(S(=O)(=O)N2CCN(S(=O)(=O)c3ccc(Br)s3)CC2)cn1 | 96.55
21 | CCOC1CCN(C(=O)c2cc(-c3ccc(Cl)cc3)on2)CC1 | -1.009
22 | O=C(NCCN1CCOCC1)c1ccc(-c2ccccc2)[nH]c1=O | -12.34

Row | SMILES | Percent Effect [%]
23 | COCCNC(=O)[C@]12COC[C@H]1CN(C1CCOCC1)C2 | -42.69
24 | CCCNC(=O)C(C)n1cc(Br)cn1 (stereo unspecified) | -2.063
25 | CCC(=O)N1CCN(C(=O)c2ccc(COC)o2)[C@H]2CS(=O)(=O)C[C@H]21 | 2.835
26 | CS(=O)(=O)N1CCC2(CC1)CN(CC1CCOC1)c1ccccc12.O=C(O)C(F)(F)F (stereo unspecified) | 90.82
27 | O=C(c1ccco1)N1CC[C@@H]2O[C@@H](COCC3CCOCC3)CC[C@@H]21 | -0.1018
28 | O=C(c1cnc2c(cnn2C2CCCC2)c1)N1CCN(CCO)CC1 | 107.7
29 | O=C(c1ccccc1)N1CC(C(=O)N2CCOCC2)C2(CCOCC2)C1 (stereo unspecified) | -41.49
30 | NC(=O)C1CCN(c2nc3nccc(-c4ccccc4)c3c(=O)[nH]2)CC1 | -1.836
31 | Cc1nc(C)n(CC2CCCCN2CC(=O)Nc2nncs2)n1 (stereo unspecified) | -8.145
32 | CN(CCO)Cc1nnc(C2CCN(C(=O)c3cccn3C)CC2)n1C | -1.148
33 | Cc1cc(CSCc2csc(CS(C)(=O)=O)n2)no1 | 97.95
34 | CN(C)C(=O)CNC(CC(F)(F)F)c1ccc(F)cc1 (stereo unspecified) | -7.138
35 | CN1C[C@]2(CC[C@@H](C(=O)O)CC2)Oc2ccccc2C1=O | 130.9
36 | COc1ccc(CNCc2ccnc(N3CCCCC3)c2)cc1OC | 4.647
37 | CNC(=O)NC(=O)CCSc1ccccc1C | -14.48
38 | CCSc1ccccc1C(=O)NCC1CCN(Cc2ccsc2)CC1 | 107.8
39 | CCn1ncc(-c2nc3c[nH]n(CC)c-3n2)c1C | -16.08
40 | COCCNC(=O)Nc1ccn(-c2cccc(C(F)(F)F)c2)n1 | 3.521
41 | CCN(CC1CCCO1)C(=O)NCCNC(=O)c1ccccc1F (stereo unspecified) | 93.7
42 | Cc1nnsc1C(=O)N1CCN(CC2CC2)[C@@H]2CS(=O)(=O)C[C@@H]21 | 2.438
43 | Cc1cc(=O)n2ncnc2n1CC(O)c1ccccc1F (stereo unspecified) | -9.153
44 | CCc1ccccc1OC1CN(C(=O)CN(C)Cc2cccnc2)C1 | -4.322

Row | SMILES | Percent Effect [%]
45 | CNC(=O)c1ccc(C(=O)N2CCCC(n3ccnc3)C2)cn1 (stereo unspecified) | 118
46 | COc1cc(C(=O)O)cc(I)c1OCC(=O)NCCc1ccccc1 | 109.3
47 | Cc1noc(C2CCN(CC(=O)N3CCNC(=O)C3)CC2)n1 | -10.42
48 | CSCCC(NC(N)=O)C(=O)NCc1c(C)nn(-c2ccccc2)c1C (stereo unspecified) | -8.181
49 | Fc1cnc(NCC2Cn3nnc(-c4ccccc4)c3CO2)nc1 (stereo unspecified) | -26.66
50 | CCN1CCN(C[C@@H]2CN(Cc3cnc(C(C)C)nc3)C[C@@H]2CO)CC1 | -21.09
51 | CC(C)Cc1noc(CN(C)c2cc(N(C)C)ncn2)n1 | 110.5
52 | CN(CC(F)(F)F)C(=O)CNC(=O)Cc1ccccc1O | -0.134
53 | Cc1cc(N2CCCN(c3ccnc(C)c3)CC2)ccn1 | 10.82
54 | CN(C)c1nc2n(c(=O)n1)CCN2C(=O)Nc1ccccc1 | 0.604
55 | CC(C)NC(=O)N1CCC2(CCCO2)C1 (stereo unspecified) | 5.792
56 | Cc1cccc(N(C)S(=O)(=O)c2cc(C(=O)O)cs2)c1C | -9.49
57 | CNc1cc(CNC(=O)c2ccccc2)nc(-c2ccncc2)n1 | -7.143
58 | CCn1cc(CN2CCCn3nc(CNC(=O)C4CCC4)cc3C2)cn1 | 6.964
59 | CCOCc1cccc(S(=O)(=O)N2CCSCC2)c1 | 5.017
60 | CN(C)S(=O)(=O)NCC1OCCc2cn(CC3CCOCC3)nc21 (stereo unspecified) | 2.181
61 | CN(Cc1ccccn1)C1COC2(CCN(Cc3nccs3)CC2)C1 (stereo unspecified) | -7.584
62 | Cc1cccc(CN2CC3(CCN(Cc4ccoc4)CC3)OCC2=O)n1.O=C(O)C(F)(F)F.O=C(O)C(F)(F)F | 122.8
63 | O=C(CC(F)(F)F)N1C[C@H]2CN(CC3CC3)C(=O)[C@H]2C1 | -26.88
64 | COC(=O)CCCNC(=O)Nc1ccccc1OC | -0.6444
65 | CCCC(NC(=O)c1ccccn1)c1nnc2ccccn12 (stereo unspecified) | 4.889
66 | COc1ccc(OC)c(-c2csc(-c3cccc(C(=O)O)c3)n2)c1 | -14.75
